From ChEMBL document CHEMBL3988442, “University of Dundee, Small-Polar-MMV Screening Library” (2021)
For part of these data: Measured potencies and affinities stand elsewhere.

What was measured:
Set-up in all cases: scale not given: direction of the effect not stated beside the values
[1] = molecular target: Protein translocase subunit SecA (Escherichia coli (strain K12)) (UniProt P10408); assay: Assay to Identify E. coli SecA ATPase Inhibitors; format: functional; details: 30 µM
[2] = molecular target: T1, Ubiquitin-activating enzyme e1, putative (Leishmania donovani (strain BPK282A1)) (UniProt E9BSI1); assay: Leishmania donovani Ubiquitin Activating Enzyme (LdE1); format: functional; details: 30 µM
T1 sequence (whole entry): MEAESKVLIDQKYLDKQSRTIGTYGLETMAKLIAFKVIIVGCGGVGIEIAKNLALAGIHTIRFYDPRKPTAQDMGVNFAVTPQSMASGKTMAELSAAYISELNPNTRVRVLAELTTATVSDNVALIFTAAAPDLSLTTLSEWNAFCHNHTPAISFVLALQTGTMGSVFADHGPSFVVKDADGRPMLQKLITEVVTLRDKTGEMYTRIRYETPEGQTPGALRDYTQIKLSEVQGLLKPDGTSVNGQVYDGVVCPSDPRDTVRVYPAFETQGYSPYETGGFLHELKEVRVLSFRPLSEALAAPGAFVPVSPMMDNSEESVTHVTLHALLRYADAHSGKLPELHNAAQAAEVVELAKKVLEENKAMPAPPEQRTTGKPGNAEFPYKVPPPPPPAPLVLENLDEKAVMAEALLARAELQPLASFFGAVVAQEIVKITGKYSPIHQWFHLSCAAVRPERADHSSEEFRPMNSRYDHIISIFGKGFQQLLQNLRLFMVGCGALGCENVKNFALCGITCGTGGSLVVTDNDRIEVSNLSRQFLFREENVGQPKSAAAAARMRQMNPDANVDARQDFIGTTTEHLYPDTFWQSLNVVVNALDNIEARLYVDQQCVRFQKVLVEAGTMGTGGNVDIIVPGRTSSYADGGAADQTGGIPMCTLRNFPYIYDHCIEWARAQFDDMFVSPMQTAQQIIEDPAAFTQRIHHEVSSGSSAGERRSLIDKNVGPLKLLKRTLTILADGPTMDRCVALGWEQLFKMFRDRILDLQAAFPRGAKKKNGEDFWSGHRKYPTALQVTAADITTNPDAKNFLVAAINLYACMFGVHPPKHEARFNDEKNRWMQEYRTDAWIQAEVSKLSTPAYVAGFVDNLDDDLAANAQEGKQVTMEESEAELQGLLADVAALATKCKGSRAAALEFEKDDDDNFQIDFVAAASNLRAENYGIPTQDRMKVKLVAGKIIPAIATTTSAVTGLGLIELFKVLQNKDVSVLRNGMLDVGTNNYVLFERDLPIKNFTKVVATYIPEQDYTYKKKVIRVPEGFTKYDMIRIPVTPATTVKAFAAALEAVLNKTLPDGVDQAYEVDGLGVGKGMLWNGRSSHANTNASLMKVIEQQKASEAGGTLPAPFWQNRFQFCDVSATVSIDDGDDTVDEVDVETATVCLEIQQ

[3] = molecular target: T2, Aspartate--tRNA(Asp/Asn) ligase (Mycobacterium tuberculosis (strain ATCC 25618 / H37Rv)) (UniProt P9WFW3); assay: Assay for Asp RNA synthetase-1 from Mycobacterium tuberculosis; format: functional; details: 30 µM; note: in the data most compounds retested in dose-response had high values
T2 sequence (whole entry): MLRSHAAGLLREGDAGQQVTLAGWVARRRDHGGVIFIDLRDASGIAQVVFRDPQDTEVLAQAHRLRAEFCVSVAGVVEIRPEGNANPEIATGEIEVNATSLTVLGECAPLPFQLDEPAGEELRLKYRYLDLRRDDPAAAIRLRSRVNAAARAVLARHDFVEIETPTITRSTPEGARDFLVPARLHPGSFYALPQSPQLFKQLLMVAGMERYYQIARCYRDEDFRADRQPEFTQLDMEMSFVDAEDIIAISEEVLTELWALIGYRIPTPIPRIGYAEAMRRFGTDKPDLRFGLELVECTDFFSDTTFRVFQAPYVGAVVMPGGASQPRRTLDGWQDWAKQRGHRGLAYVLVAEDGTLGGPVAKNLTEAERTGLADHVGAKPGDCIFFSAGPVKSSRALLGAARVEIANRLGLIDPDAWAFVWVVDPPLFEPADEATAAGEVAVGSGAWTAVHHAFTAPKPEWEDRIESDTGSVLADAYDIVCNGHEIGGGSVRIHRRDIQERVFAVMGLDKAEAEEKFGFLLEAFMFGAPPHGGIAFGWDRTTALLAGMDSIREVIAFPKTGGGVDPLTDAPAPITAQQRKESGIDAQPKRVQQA

[4] = molecular target: AMP-activated protein kinase, AMPK (Homo sapiens) (UniProt P54646+O43741+P54619+Q9UGJ0+Q9Y478+Q13131+Q9UGI9); assay: AMP-dependent Kinase enzyme assay. An in vitro enzyme assay that detects ADP turnover that is directly proportional to AMPK activity. This uses naive AMPK that is activated during the assay with MK-8722; format: functional; details: 30 µM
[5] = molecular target: Sialic acid-binding Ig-like lectin 9 (Homo sapiens) (UniProt Q9Y336); assay: Hs-Siglec9 ALPHAscreen SOP 20170721; details: 10 µM
Trypanosoma cruzi = assay: Trypanosoma cruzi phosphomannomutase and mannose-1-phosphate guanylyltransferase assay; format: functional; details: 10 µM
[6] = molecular target: T3, Arginase-2, mitochondrial (Homo sapiens) (UniProt P78540); assay: in vitro enzyme assay to detect the production of urea directly proportional to the activity of Arginase II; format: functional; details: 33.3 µM; note: in the data most compounds retested in dose-response had high values
T3 sequence (whole entry): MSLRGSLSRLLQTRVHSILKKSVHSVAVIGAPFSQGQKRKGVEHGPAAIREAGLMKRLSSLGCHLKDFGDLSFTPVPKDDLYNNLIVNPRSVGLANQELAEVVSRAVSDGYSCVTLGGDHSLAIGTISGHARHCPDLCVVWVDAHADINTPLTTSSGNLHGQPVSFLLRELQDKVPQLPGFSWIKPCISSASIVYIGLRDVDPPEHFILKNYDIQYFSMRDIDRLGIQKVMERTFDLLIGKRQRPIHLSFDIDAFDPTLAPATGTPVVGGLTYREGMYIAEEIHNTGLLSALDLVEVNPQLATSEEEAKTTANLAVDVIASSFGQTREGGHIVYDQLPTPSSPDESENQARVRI

[7] = molecular target: T4, Proteasome subunit beta (Trypanosoma cruzi) (UniProt O96673); assay: Trypanosoma cruzi proteasome chymotrypsin-like activity (TcProtChymo) assay.; note: in the data most compounds retested in dose-response had high values; format: functional; details: 9.37 µM
T4 sequence (whole entry): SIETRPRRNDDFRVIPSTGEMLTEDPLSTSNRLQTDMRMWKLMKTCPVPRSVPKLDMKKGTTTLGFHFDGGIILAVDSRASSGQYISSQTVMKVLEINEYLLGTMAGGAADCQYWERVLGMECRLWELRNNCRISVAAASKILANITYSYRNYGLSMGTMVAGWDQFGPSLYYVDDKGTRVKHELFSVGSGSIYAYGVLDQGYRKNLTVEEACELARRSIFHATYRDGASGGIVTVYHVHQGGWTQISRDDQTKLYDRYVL

Homo sapiens = species on record: Homo sapiens; assay: To identify inhibition of the IFN signalling (Jak-Stat) pathway via expression of an eGFP reporter gene under the control of an IFN-stimulated response element (ISRE) containing MxA promoter.; format: functional; details: 30 µM
[8] = molecular target: Shiga toxin 2 (Escherichia coli O157:H7) (UniProt P09385+P09386); assay: E. coli 0.157:H7 Shiga Toxin SOP - stx2 screening assay; format: functional; details: 30 µM
[9] = molecular target: T5, Tyrosyl-tRNA synthetase, putative (Trypanosoma cruzi (strain CL Brener)) (UniProt Q4DSP6); assay: Trypanosoma cruzi tyrosyl tRNA synthetase (TcYRS) _High Tyrosine SOP; format: functional; details: 30 µM; note: in the data most compounds retested in dose-response had high values
T5 sequence (whole entry): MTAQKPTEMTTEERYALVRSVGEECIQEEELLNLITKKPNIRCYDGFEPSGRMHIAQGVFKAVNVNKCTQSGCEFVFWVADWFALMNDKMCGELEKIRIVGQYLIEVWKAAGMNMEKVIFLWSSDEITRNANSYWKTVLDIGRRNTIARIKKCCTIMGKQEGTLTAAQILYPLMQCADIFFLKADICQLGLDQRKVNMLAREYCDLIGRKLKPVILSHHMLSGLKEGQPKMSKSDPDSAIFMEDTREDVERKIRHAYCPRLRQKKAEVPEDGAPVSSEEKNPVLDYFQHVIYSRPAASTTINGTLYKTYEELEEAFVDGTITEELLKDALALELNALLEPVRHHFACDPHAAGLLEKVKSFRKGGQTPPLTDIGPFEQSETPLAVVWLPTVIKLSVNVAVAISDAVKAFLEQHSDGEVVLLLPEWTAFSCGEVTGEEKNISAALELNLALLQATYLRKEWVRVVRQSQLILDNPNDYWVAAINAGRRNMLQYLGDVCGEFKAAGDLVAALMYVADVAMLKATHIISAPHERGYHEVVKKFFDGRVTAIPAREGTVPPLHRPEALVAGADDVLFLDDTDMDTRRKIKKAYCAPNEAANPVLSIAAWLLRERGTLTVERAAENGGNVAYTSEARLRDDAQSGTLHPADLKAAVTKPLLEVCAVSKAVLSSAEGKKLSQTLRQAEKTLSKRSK

[10] = molecular target: T5, Tyrosyl-tRNA synthetase, putative (Trypanosoma cruzi (strain CL Brener)); assay: Trypanosoma cruzi tyrosyl tRNA synthetase (TcYRS) SOP; format: functional; details: 30 µM
[11] = molecular target: Chromo domain-containing protein 1 (Saccharomyces cerevisiae (strain ATCC 204508 / S288c) (Baker's yeast)) (UniProt P32657); assay: ScCHD-1 Enzyme Inhibition Assay; format: functional; details: 30 µM; note: in the data most compounds retested in dose-response had high values
Chromo domain-containing protein 1 (Saccharomyces cerevisiae (strain ATCC 204508 / S288c) (Baker's yeast)), sequence (P32657 whole entry, the tested form may be a part): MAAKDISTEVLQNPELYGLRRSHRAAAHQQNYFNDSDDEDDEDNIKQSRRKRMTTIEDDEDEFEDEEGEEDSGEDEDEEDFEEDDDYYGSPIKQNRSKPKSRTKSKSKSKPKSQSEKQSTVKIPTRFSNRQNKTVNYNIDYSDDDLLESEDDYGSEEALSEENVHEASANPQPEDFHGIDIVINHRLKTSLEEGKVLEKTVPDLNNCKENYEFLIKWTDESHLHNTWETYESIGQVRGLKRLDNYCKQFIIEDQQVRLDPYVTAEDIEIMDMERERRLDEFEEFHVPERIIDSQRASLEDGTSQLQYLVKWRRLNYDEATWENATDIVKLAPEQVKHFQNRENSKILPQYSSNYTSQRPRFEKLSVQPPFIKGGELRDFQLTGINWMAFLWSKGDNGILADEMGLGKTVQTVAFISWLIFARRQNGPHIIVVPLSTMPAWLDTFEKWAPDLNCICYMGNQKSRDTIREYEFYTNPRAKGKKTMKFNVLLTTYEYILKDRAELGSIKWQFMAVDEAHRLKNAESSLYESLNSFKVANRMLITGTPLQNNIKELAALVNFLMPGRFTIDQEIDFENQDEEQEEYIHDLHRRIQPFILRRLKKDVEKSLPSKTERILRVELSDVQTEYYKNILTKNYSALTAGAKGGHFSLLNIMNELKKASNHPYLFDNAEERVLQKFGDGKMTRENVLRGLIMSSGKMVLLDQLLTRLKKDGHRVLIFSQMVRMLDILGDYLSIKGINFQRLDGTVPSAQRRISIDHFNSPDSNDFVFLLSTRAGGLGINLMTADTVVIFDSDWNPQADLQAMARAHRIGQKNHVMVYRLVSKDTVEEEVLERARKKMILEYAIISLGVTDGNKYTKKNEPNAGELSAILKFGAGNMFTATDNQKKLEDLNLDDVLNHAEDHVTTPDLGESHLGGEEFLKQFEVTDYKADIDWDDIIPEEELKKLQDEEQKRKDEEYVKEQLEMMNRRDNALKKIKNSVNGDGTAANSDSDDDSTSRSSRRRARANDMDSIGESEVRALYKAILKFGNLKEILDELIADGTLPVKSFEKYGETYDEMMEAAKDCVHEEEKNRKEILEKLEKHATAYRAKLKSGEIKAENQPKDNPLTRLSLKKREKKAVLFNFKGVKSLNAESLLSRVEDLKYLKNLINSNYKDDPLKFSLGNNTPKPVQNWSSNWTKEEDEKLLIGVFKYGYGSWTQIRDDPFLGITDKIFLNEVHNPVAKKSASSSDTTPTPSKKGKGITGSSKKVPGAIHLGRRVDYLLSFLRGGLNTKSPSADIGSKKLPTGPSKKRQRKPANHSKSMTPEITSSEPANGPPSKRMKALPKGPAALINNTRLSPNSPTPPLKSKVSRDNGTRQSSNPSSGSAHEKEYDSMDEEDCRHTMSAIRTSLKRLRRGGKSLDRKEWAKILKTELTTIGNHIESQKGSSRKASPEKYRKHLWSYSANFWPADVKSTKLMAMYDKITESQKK

Sialic acid-binding Ig-like lectin 9 (Homo sapiens), sequence (Q9Y336 whole entry): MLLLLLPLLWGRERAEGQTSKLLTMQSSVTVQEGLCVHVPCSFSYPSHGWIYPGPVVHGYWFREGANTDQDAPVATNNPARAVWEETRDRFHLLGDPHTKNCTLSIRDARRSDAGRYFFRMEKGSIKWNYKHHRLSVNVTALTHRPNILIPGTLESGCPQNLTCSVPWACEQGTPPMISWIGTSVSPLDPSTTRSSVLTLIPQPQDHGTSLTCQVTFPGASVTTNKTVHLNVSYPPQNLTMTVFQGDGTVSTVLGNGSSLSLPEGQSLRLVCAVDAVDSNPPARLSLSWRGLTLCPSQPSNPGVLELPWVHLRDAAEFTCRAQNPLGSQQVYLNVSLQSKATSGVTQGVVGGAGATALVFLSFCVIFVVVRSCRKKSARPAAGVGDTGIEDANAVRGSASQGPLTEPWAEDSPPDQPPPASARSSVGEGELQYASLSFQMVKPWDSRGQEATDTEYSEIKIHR
Protein translocase subunit SecA (Escherichia coli (strain K12)), sequence (P10408 whole entry): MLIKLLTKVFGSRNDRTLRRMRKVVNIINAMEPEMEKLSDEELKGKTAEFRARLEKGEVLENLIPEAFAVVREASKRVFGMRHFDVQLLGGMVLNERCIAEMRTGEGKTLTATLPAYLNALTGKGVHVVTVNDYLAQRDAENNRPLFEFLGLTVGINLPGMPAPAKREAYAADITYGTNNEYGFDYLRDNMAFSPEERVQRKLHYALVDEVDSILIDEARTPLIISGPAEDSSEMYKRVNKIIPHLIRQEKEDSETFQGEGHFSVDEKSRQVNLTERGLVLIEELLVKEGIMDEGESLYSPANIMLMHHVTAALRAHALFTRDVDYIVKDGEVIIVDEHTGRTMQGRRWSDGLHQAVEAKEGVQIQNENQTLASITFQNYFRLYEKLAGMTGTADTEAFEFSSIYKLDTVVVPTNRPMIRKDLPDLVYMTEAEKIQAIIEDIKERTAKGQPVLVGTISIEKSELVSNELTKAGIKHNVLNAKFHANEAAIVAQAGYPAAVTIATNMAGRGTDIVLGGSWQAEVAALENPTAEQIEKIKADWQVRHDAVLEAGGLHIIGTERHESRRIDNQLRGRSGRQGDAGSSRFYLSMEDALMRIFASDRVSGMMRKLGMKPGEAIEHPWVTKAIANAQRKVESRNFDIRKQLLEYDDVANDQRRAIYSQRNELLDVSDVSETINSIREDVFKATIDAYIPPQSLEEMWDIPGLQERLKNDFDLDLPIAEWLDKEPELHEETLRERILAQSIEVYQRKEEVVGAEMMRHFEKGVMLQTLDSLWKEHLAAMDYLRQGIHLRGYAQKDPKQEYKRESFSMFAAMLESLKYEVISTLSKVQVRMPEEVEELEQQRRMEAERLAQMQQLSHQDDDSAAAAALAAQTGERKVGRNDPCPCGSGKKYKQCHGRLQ

Row | SMILES | Percent Effect [1] [%] | Percent Effect [2] [%] | Percent Effect [3] [%] | Percent Effect [4] [%] | Percent Effect [5] [%] | Percent Effect (Trypanosoma cruzi) [%] | Percent Effect [6] [%] | Percent Effect [7] [%] | Percent Effect (Homo sapiens) [%] | Percent Effect [8] [%] | Percent Effect [9] [%] | Percent Effect [10] [%] | Percent Effect [11] [%]
1 | Cc1oc(-c2ccco2)nc1CC(=O)N1CCN(CC(C)(C)O)CC1 | -3.06 | 5.2 | 0.144 | -3.3 | 5.79 | -0.294 | 5.68 | 8 | 22.9 | 30.6 | 2.86 | 9.41 | -21.6
2 | O=C(NCC1CC1)[C@H]1C[C@@H]2[C@@H](C1)OCCN2Cc1cccnc1 | -2.08 | -5.33 | -0.291 | 6.97 | 0.812 | -1.93 | -52.5 | -2.73 | 9.72 | -7.08 | -1.04 | -5 | 4.12
3 | Cc1c(CC(=O)N2CCN(CC(F)(F)F)CC2)nnn1-c1ccccc1 | -3.34 | 10.4 | 12.8 | -2.43 | 2.86 | -2.65 | 2.76 | 10.8 | 11.9 | -45.5 | 4.3 | 8.64 | -1.92
4 | Cc1ccc(N2CCO[C@H]3CN(CC4CC4)C[C@H]32)nn1 | -4.5 | 2.7 | -6.1 | 0.95 | -5.02 | 7.14 | -0.319 | 19.6 | -33.8 | 1.42 | 1.08 | 7.69 | 5.67
5 | Cc1cccc(C(=O)N2C[C@@H]3OCCN(C(C)C)[C@@H]3C2)n1 | -0.342 | 0 | 2.88 | 1.78 | 5.46 | 1.74 | -50 | 5.81 | -20.9 | -1.16 | -26 | 2.5 | 0.0349
6 | O=C(c1ccsc1)N1CCN2C[C@H](OCc3cccnc3)C[C@H]2C1 | -4.24 | 10.7 | -1.78 | 8.09 | -1.36 | -4.53 | 3.96 | 11.5 | 8.09 | 1.7 | 1.06 | -8.97 | -3.5
7 | CC1=N[C@@]2(CC[C@@H]3CNC[C@@H]32)C(=O)N1CC(C)C | 0.0241 | 13.5 | 7.41 | -8.73 | -11.6 | -6.35 | 7.96 | 11.2 | 30.2 | -6.54 | -1.08 | 0 | -5.25
8 | O=C(COc1ccccc1)N1C[C@@H](O)[C@H](N2CCCC2)C1 | 0.635 | 9.46 | -7.13 | 3.56 | -3.46 | 3.36 | -6.26 | 10.8 | 1.48 | -14.2 | -1.07 | 3.9 | -22
9 | Cn1cc(N2CCC3(CCN(Cc4cccnc4)C3)C2=O)cn1 (configuration not stated) | 1.77 | 5.41 | -4.84 | 7.18 | -13.3 | -4.79 | 1.59 | 25.1 | 2.62 | -17 | 0 | 10.3 | -1.3
